According to PubChem BioAssay (EPA / NIEHS):
Results filed as inconclusive are left out. Active and inactive are the calls of the source. The calls were made as follows: active = hit-call score of the fitted dose curve at least 0.9, where 1 is the maximum; inconclusive = response in the unintended direction; inactive = score below 0.9.

target: rat Acetylcholinesterase (AChE), Ache (gene 83817) (UniProt P37136); test: NVS_ENZ_rAChE: NovaScreen (NVS) Enzymatic Assay for rat Acetylcholinesterase (AChE) (AID 2283233)
Experimental: NVS_ENZ_rAChE is a biochemical, single-readout assay that uses extracted gene-proteins from Rat brain membranes in a tissue-based cell-free assay. Measurements were taken 0.33 hour after chemical dosing in a 96-well plate.NVS_ENZ_rAChE is one of one assay component(s) measured or calculated from the NVS_ENZ_rAChE assay. It is designed to make measurements of enzyme activity, a form of enzyme reporter, as detected with absorbance signals by Colorimetric technology.Data from the assay component NVS_ENZ_rAChE was analyzed into 1 assay endpoint. This assay endpoint, NVS_ENZ_rAChE, was analyzed in the positive analysis fitting direction relative to DMSO as the negative control and baseline of activity. Using a type of enzyme reporter, loss-of-signal activity can be used to understand changes in the enzymatic activity as they relate to the gene Ache. Furthermore, this assay endpoint can be referred to as a primary readout, because this assay has produced multiple assay endpoints where this one serves a enzymatic activity function. To generalize the intended target to other relatable targets, this assay endpoint is annotated to the esterase intended target family, where the subfamily is acetylcholinesterase.
Binding assays used specific radioligands (tritiated, iodinated) with non-radioactive competitive displacement ligands in agonist or antagonist protocols (as indicated) and various reference compounds and inhibitors to titrate specific binding to receptors and transporters. Most enzyme assays (CYPs, kinases, phosphatases, proteases, HDACs) used recombinant protein and specific substrates (fluorescence mostly, some colorimetric and radioactive) and inhibitors, followed by a biochemical separation of substrate and product. All assays for the biochemical HTS were initially run in duplicate at a single concentration (10 uM for CYP450 assays and 25 uM for all others). Assay-chemical combinations meeting a pre-defined threshold (e.g., 30% inhibition and other criteria defined below) were then run in singleton concentration-response format with maximum concentration of 20 uM for CYPs and 50 uM for all others. Each assay was run with positive and negative controls, and concurrent controls on every plate. The follow-up (secondary) screen tested active chemical-pairs in concentration series, as well as a few additional assays not tested in the primary screen, some selected negative inactives, and several cases re-run in the concentration series for confirmatory purposes.

Sequence of rat Acetylcholinesterase (AChE), Ache (gene 83817) (P37136 whole entry, looked up): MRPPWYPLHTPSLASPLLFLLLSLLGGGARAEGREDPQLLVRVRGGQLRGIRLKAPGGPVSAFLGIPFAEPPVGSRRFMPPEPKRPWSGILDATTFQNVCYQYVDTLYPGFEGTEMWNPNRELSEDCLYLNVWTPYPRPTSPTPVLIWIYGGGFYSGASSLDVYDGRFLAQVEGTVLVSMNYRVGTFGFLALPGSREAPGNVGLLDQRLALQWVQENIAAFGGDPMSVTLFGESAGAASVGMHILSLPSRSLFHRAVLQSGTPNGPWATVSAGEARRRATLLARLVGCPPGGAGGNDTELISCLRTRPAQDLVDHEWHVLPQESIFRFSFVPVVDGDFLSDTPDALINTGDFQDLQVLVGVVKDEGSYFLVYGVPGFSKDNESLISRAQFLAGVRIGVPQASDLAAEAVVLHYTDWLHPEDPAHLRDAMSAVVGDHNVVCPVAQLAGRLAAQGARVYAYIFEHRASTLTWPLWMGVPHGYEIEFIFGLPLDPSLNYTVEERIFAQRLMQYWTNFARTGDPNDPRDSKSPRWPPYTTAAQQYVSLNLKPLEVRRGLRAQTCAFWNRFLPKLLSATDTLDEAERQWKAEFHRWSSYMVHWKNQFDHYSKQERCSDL

Row | SMILES | AC50 | outcome
1 | COP(=O)(OC)SCn1c(=O)oc2cc(Cl)cnc21 | 2110 nM (active) | –
2 | CCCSP(=O)(OCC)Oc1ccc(Br)cc1Cl (stereo unspecified) | 2320 nM (active) | –
3 | CNC(=O)ON=C(SC)C(=O)N(C)C | 3260 nM (active) | –
4 | CNC(=O)ON=C(C)SC | 3860 nM (active) | –
5 | O=[N+]([O-])c1cc(C(F)(F)F)c(Cl)c([N+](=O)[O-])c1Nc1ncc(C(F)(F)F)cc1Cl | – | inactive
6 | CC(=NC#N)N(C)Cc1ccc(Cl)nc1 | – | inactive
7 | S=C1NCCN1 | 14300 nM (active) | –
8 | CNC(=O)Oc1cccc2c1OC(C)(C)O2 | 797 nM (active) | –
9 | CCOC(=O)CC(SP(=O)(OC)OC)C(=O)OCC (stereo unspecified) | 917 nM (active) | –
10 | CCOP(=S)(OCC)OC(Cl)C(Cl)(Cl)Cl (stereo unspecified) | 4060 nM (active) | –
11 | COP(=O)(OC)OC(Br)C(Cl)(Cl)Br (stereo unspecified) | 1010 nM (active) | –
